{"source": "PubChem BioAssay (NCI)", "note": "About 83,000 compounds went through this panel and 20% of them were active in at least one assay; those are over-represented in the sample as a whole.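 Single-dose data. Exposure time 48 hours. Values below 10 considered active.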 Unmarked numbers belong to inactive results. Active and inactive are the calls of the source."}
{"test_system": "HL-60(TB) leukemia", "test": "NCI-60 one-dose screen, 48 h (100 = growth as untreated, 0 = no growth, -100 = all killed)", "settings": "10 µM unless noted"}
{"smiles": "OC1CSSC1Cn1cnc2c(Nc3ccc(F)c(Cl)c3)ncnc21", "note": "(stereo not given)", "growth": "45.8%"}
{"smiles": "O=C(CSc1nnc(-c2cccnc2SCc2ccccc2)o1)Nc1nc(Cl)cc(Cl)n1", "growth": "98.3%"}
{"smiles": "CCOC(=O)c1ccc(NC(=O)CCCN(CC)CC)cc1", "growth": "100%"}
{"smiles": "C=C1C(=O)O[C@H]2[C@H]1CC/C(CNC(=O)c1cc3ccccc3[nH]1)=C\\CC[C@@]1(C)O[C@@H]21", "growth": "-41.5% (active)"}
{"smiles": "COc1cc(NCC(O)CN(CC(C)C)CC(C)C)c2nc(C)ccc2c1", "note": "(stereo not given)", "growth": "81.2%"}
{"smiles": "CCN(CC)/C([O-])=c1\\cccc\\c1=C1\\N=C(c2ccccc2)N=C1[n+]1ccc(-c2ccccc2)cc1", "growth": "92.2%"}
{"smiles": "Nc1c(C(=O)Nc2ccccn2)sc2nc3c(cc12)C(=O)CCC3", "growth": "5.15% (active)"}
{"smiles": "COc1ccc(NC(N)=NCCCOc2ccc(F)cc2)cc1", "growth": "87.7%"}
{"smiles": "OCCNc1ccccc1", "growth": "100%"}
{"smiles": "NCCCN1CCCC1=O", "growth": "90.1%"}
{"smiles": "COc1ccc(C2Nc3ccccc3-n3cccc32)cc1", "note": "(stereo not given)", "growth": "113%"}
{"smiles": "[2H]C([2H])([2H])Oc1ccc(/C=C/C(=O)/C=C(O)/C=C/c2ccc(OC([2H])([2H])[2H])c(OC([2H])([2H])[2H])c2)cc1OC([2H])([2H])[2H]", "growth": "54.5%"}
{"smiles": "CC1=C(C(=O)OCc2ccccc2)C(c2ccc3c(c2)OCO3)n2c(nc3ccccc32)N1", "note": "(stereo not given)", "growth": "-14.7% (active)"}
{"smiles": "C=C(C)[C@@H]1CC[C@]2(C)[C@H](CC=C3[C@@H]4CC(C)(C)CC[C@]4(C(N)=O)CC[C@]32C)[C@@]1(C)CCC#N", "growth": "16%"}
{"smiles": "CCOC(=O)C(C(=O)OCC)C1CCCCC1", "growth": "105%"}
{"smiles": "COC1=C(OC)C(=O)C(SC/C=C(\\C)CCCC(C)CCCC(C)CCCC(C)C)=CC1=O", "note": "(stereo not given)", "growth": "-36.3% (active)"}
{"smiles": "COc1ccc(C(C)=O)cc1N1C(=O)C2C(C1=O)C1(c3ccccc3)C(=O)C2(c2ccccc2)C(c2ccc(C)cc2)=C1c1ccc(C)cc1", "note": "(stereo not given)", "growth": "17.1%"}
{"smiles": "CCNC(=O)Oc1ccc(/C(=C(\\C)c2ccccc2)c2ccc(OCCN(CC)CC)cc2)cc1", "growth": "52.5%"}
{"smiles": "CCOC(=O)c1ccc(NC(=O)CSC(N)=O)cc1", "growth": "93.2%"}
{"smiles": "COC(=O)/C=C1/SC(N2N=C(c3cccs3)CC2c2ccc(F)cc2)=NC1=O", "note": "(stereo not given)", "growth": "-7.95% (active)"}
{"smiles": "Cc1cc(O)cc(-c2nn(C)cc2-c2cc(N3CCOCC3)nc(-c3cccnc3)n2)c1", "growth": "14.8%"}
{"smiles": "O=C(/C=C/CN1CCOCC1)Nc1cc2c(Nc3cccc(Cl)c3F)ncnc2cc1OCCOC(F)F", "growth": "89.5%"}
{"smiles": "Cc1ccc(C(=O)Nc2ccc(CN3CCN(C)CC3)c(C(F)(F)F)c2)cc1C#Cc1cnc(N)c2ccccc12", "growth": "-37.9% (active)"}
{"smiles": "COc1ccc(-c2nc(-c3ccccc3)c(-c3ccccc3)n2C2CC2)cc1OC1CCCCC1", "growth": "30%"}
{"smiles": "C#CC[C@@H]1C[C@]2(C)[C@H]3CC[C@@H]4[C@H]5C(C(=C)C)CC[C@]5(C(=O)NCCCCN)CC[C@@]4(C)[C@]3(C)CC[C@H]2C(C)(C)[C@H]1OC(C)=O", "note": "(stereo not given in full)", "growth": "-38.3% (active)"}
{"smiles": "CC1=C(O)C(=O)C(C(C#N)(C#N)C(C#N)C#N)C1", "note": "(stereo not given)", "growth": "91.7%"}
{"smiles": "CCCCNc1ccc(-c2ccc(NCCCC)cc2)cc1", "growth": "45.4%"}
{"smiles": "CC/C(=C(/c1ccc(Cl)cc1)c1ccc(OCCN2CCCCC2)cc1)c1ccc(OC)cc1", "growth": "24%"}
{"smiles": "CCOC(=O)n1cc(-c2nonc2-c2cn(C)c3ccccc23)c2ccccc21", "growth": "1.6% (active)"}
{"smiles": "S=C(Nc1ccc(Cl)cc1)Nc1ccc(Cl)cc1", "note": "(tested in a mixture with another compound)", "growth": "8.57% (active)"}
{"smiles": "COc1ccc(C(=O)/C=C/c2cccnc2Nc2cc(OC)c(OC)c(OC)c2)cc1", "growth": "-23.2% (active)"}
{"smiles": "COc1cc(-c2nn(-c3cccc(NC(=O)c4cccc(C(F)(F)F)c4)c3)cc2-c2ccncc2)ccc1Cl", "growth": "1.93% (active)"}
{"smiles": "COc1cccc2c(=O)c3c(sc12)c(NCCCN)nc1ccccc13", "growth": "44.2%"}
{"smiles": "COc1ccc(-n2c(N)c(-c3nc4ccccc4[nH]3)cc(C#N)c2=O)cc1", "growth": "99%"}
{"smiles": "S=c1nc(-c2ccccn2)c(-c2ccccn2)n[nH]1", "growth": "92.8%"}
{"smiles": "CS(=O)(=O)c1nccc(-c2c(-c3cccc(OCc4ccccc4)c3)nc3sccn23)n1", "growth": "82.8%"}
{"smiles": "Cc1nc2sc(C(=O)Nc3ccc(Br)cc3)c(N)c2cc1C(O)c1ccccc1", "note": "(stereo not given)", "growth": "22.4%"}
{"smiles": "Oc1ccc(Cl)cc1-c1cc(-c2ccc(F)cc2)n[nH]1", "growth": "74.9%"}
{"smiles": "COc1ccc(NC(=O)c2sc3nc4c(cc3c2N)CCCC4)cc1", "growth": "-14.6% (active)"}
{"smiles": "O=C(OCCCCOC(=O)n1cnc2ccccc21)n1cnc2ccccc21", "growth": "104%"}
